# Results taken from PubChem BioAssay (EPA / NIEHS).
# Active and inactive are the calls of the source. The calls were made as follows: active = hit-call score of the fitted dose curve at least 0.9, where 1 is the maximum; inactive = score below 0.9.
# Columns and labels:
# Details in all cases: mRNA level, 48 h; actives raise or lower the signal
# [1] = read-out: ABC Transporter (ABCC3), ABCC3 (gene 8714); experiment: LTEA_HepaRG_ABCC3: Life Technologies and Expression Analysis (LTEA) Assay for ABC Transporter (ABCC3) using HepaRG (AID 2283462)
# Procedure, shortened: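 HepaRG cells in serum-free induction medium were exposed for 48 h in duplicate to 8-point half-log concentrations topping at 100 uM in 0.5% DMSO. ABCC3 mRNA was measured by qRT-PCR normalized to ACTB, GAPDH and POLR2A, with bidirectional fitting versus DMSO.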
# [2] = read-out: ABC Transporter (ABCB11), ABCB11 (gene 8647); experiment: LTEA_HepaRG_ABCB11: Life Technologies and Expression Analysis (LTEA) Assay for ABC Transporter (ABCB11) using HepaRG (AID 2283463)
# Procedure, shortened: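 Using HepaRG cultures held in 0.5% DMSO, chemicals were tested at half-log dilutions from 100 uM for 48 h. Induction or suppression of ABCB11 mRNA, normalized to ACTB, GAPDH and POLR2A, was fitted bidirectionally against vehicle.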
# [3] = read-out: ABC Transporter (ABCC2), ABCC2 (gene 1244); experiment: LTEA_HepaRG_ABCC2: Life Technologies and Expression Analysis (LTEA) Assay for ABC Transporter (ABCC2) using HepaRG (AID 2283464)
# Procedure, shortened: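 HepaRG cells were plated 48 h, switched to serum-free induction medium, then exposed in duplicate for 48 h to 8 concentrations (top 100 uM, half-log steps, 0.5% DMSO). ABCC2 mRNA was measured by qRT-PCR normalized to ACTB/GAPDH/POLR2A; bidirectional fitting versus DMSO.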
# [4] = read-out: Broad substrate specificity ATP-binding cassette transporter ABCG2 (Homo sapiens) (UniProt Q9UNQ0); experiment: LTEA_HepaRG_ABCG2: Life Technologies and Expression Analysis (LTEA) Assay for ABC Transporter (ABCG2) using HepaRG (AID 2283465)
# Procedure, shortened: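 Gene expression of ABCG2 in HepaRG liver cells is quantified by qRT-PCR following 48 h exposure across an eight-point series topping at 100 uM. Values come from bidirectional fitting relative to DMSO vehicle.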
# [5] = read-out: ATP-citrate lyase (ACLY), ACLY (gene 47); experiment: LTEA_HepaRG_ACLY: Life Technologies and Expression Analysis (LTEA) Assay for ATP-citrate lyase (ACLY) using HepaRG (AID 2283466)
# Procedure, shortened: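 ACLY expression changes in human HepaRG liver cells are quantified by qRT-PCR after 48 h exposure to test chemicals (maximum 100 uM, half-log steps). Values are fitted in both directions relative to 0.5% DMSO vehicle.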
# [6] = read-out: Peroxisomal acyl-coenzyme A oxidase 1 (ACOX1) gene, ACOX1 (gene 51); experiment: LTEA_HepaRG_ACOX1: Life Technologies and Expression Analysis (LTEA) Assay for Peroxisomal acyl-coenzyme A oxidase 1 (ACOX1) gene using HepaRG (AID 2283467)
# Procedure, shortened: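 Human HepaRG hepatic cultures, 48 h treatment with test chemicals up to 100 uM. ACOX1 expression read by qRT-PCR relative to 0.5% DMSO vehicle.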
# [7] = read-out: Alkaline Phosphatase, Placental (ALPP) gene, ALPP (gene 250); experiment: LTEA_HepaRG_ALPP: Life Technologies and Expression Analysis (LTEA) Assay for Alkaline Phosphatase, Placental (ALPP) gene using HepaRG (AID 2283468)
# Procedure, shortened: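 Differentiated human HepaRG cells were plated and cultured 48 h, then exposed in duplicate for 48 h in serum-free induction medium to eight half-log concentrations from 100 uM in 0.5% DMSO. ALPP mRNA was measured by TaqMan qRT-PCR, normalized to ACTB, GAPDH, POLR2A.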
# [8] = read-out: Bcl-2 (BAD) gene, BAD (gene 572); experiment: LTEA_HepaRG_BAD: Life Technologies and Expression Analysis (LTEA) Assay for Bcl-2 (BAD) gene using HepaRG (AID 2283469)
# Procedure, shortened: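 Activity values reflect up- or down-regulation of BAD mRNA in human HepaRG hepatic cells treated 48 h in serum-free medium, with eight-point half-log dosing capped at 100 uM and 0.5% DMSO vehicle.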
# [9] = read-out: Bcl-2 (BAX) gene, BAX (gene 581); experiment: LTEA_HepaRG_BAX: Life Technologies and Expression Analysis (LTEA) Assay for Bcl-2 (BAX) gene using HepaRG (AID 2283470)
# Procedure, shortened: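 Cells were thawed, plated for 48 h, moved to serum-free induction medium and dosed for 48 h (highest concentration 100 uM, half-log steps, 0.5% DMSO). Total RNA was then analysed for BAX expression by qRT-PCR.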
# [10] = read-out: adenosine kinase (ADK) gene, ADK (gene 132); experiment: LTEA_HepaRG_ADK: Life Technologies and Expression Analysis (LTEA) Assay for adenosine kinase (ADK) gene using HepaRG (AID 2283471)
# Procedure, shortened: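 HepaRG (human liver), 48 h chemical exposure, 8-pt half-log series, top 100 uM, 0.5% DMSO vehicle. Readout: ADK mRNA by qRT-PCR vs housekeeping genes; bidirectional curve fit relative to DMSO baseline.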
# Chain of Broad substrate specificity ATP-binding cassette transporter ABCG2 (Homo sapiens) (Q9UNQ0 whole entry, looked up): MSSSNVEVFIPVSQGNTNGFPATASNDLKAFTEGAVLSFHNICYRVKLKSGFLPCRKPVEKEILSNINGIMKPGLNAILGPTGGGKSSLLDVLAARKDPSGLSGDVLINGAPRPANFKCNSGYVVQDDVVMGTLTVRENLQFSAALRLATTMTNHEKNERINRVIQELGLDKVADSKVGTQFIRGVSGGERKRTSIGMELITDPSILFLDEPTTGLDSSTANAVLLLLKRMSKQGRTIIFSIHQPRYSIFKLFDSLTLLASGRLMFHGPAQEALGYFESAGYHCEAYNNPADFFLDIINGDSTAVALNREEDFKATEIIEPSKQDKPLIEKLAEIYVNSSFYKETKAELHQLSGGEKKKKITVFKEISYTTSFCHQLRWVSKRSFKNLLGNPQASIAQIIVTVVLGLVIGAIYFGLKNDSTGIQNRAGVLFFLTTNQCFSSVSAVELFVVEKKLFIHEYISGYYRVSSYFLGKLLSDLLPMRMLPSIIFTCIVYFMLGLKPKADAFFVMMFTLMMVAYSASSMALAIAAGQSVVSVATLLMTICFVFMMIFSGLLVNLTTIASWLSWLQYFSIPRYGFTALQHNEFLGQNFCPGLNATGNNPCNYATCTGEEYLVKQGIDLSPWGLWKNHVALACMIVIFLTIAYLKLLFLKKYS
SMILES,outcome [1],outcome [2],outcome [3],outcome [4],outcome [5],outcome [6],outcome [7],outcome [8],outcome [9],outcome [10],AC50 [3]
CN(C)C(=S)S,inactive,inactive,inactive,inactive,inactive,inactive,inactive,inactive,inactive,inactive,–
Oc1c(Cl)cc(Cl)cc1Cl,inactive,–,inactive,inactive,inactive,inactive,inactive,inactive,inactive,inactive,–
COc1ccccc1N,inactive,inactive,inactive,inactive,inactive,inactive,inactive,inactive,inactive,inactive,–
OCCN(CCO)CCO,inactive,inactive,inactive,inactive,inactive,inactive,inactive,inactive,inactive,inactive,–
Oc1cc(Cl)c(Cl)cc1Cl,inactive,inactive,inactive,inactive,inactive,inactive,inactive,inactive,inactive,inactive,–
CCCCCCCCCCCCc1cccc(S(=O)(=O)O)c1,inactive,inactive,–,inactive,inactive,inactive,inactive,inactive,inactive,inactive,45 µM (active)
Clc1cccc(Cl)c1Cl,inactive,inactive,inactive,inactive,inactive,inactive,inactive,inactive,inactive,inactive,–
